Results published in PubChem BioAssay (NCATS).
Results filed as inconclusive are left out. A call without a number means that no potency is given here. Active and inactive are the calls of the source. Calls follow the shape of the dose curve; as a rule, active = well fitted curve in the direction sought with a large enough effect; inconclusive = small, poorly fitted or top-dose-only effect, or another doubt; inactive = no such curve, though single readings can be large; an effect the other way counts as inactive or inconclusive.

Columns and labels:
[1] = Quantitative High-Throughput drug screen in 47 multiple myeloma cell lines against the NCATS MIPE library collection: EJM_DSMZ cell viability assay (AID 1918926; also: nearly all actives have a fitted effect of over 30% in size; also: potency is read from the fitted curve at half-maximal effect)
Procedure, shortened: (§1)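 Luminescent ATP measurement with CellTiter-Glo gives viability, scaled between DMSO-only wells (100%) and media-only wells (0%). Cells, 500 per well, faced library compounds for 48 hours at 37C.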

[2] = Quantitative High-Throughput drug screen in 47 multiple myeloma cell lines against the NCATS MIPE library collection: AMO1_DSMZ cell viability assay (AID 1918927; also: nearly all actives have a fitted effect of over 30% in size; also: potency is read from the fitted curve at half-maximal effect)
Procedure, shortened: as §1

[3] = Quantitative High-Throughput drug screen in 47 multiple myeloma cell lines against the NCATS MIPE library collection: ARP1_JJKsccF8 cell viability assay (AID 1918928; also: nearly all actives have a fitted effect of over 40% in size; also: potency is read from the fitted curve at half-maximal effect)
Procedure, shortened: (§2)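 CellTiter-Glo luminescence after 48 h exposure gives viability, scaled between DMSO-only (100%) and media-only (0%) controls. Library compounds are pinned onto 500 myeloma cells per well, incubated at 37C with 5% CO2.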

[4] = Quantitative High-Throughput drug screen in 47 multiple myeloma cell lines against the NCATS MIPE library collection: ARD_JJKsccE7 cell viability assay (AID 1918929; also: potency is read from the fitted curve at half-maximal effect)
Procedure, shortened: as §1

[5] = Quantitative High-Throughput drug screen in 47 multiple myeloma cell lines against the NCATS MIPE library collection: Karpas620_DSMZ cell viability assay (AID 1918959); also: nearly all actives have a fitted effect of over 30% in size; also: potency is read from the fitted curve at half-maximal effect
Procedure, shortened: (§3)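 qHTS of the MIPE 4.0 collection: 500 myeloma cells/well, 48 h drug exposure at 37C in 5% CO2, then CellTiter-Glo for 5 min at room temperature before luminescence reading.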

[6] = Quantitative High-Throughput drug screen in 47 multiple myeloma cell lines against the NCATS MIPE library collection: KMM1_JCRB cell viability assay (AID 1918960); also: nearly all actives have a fitted effect of over 30% in size; also: potency is read from the fitted curve at half-maximal effect
Procedure, shortened: as §2

[7] = Quantitative High-Throughput drug screen in 47 multiple myeloma cell lines against the NCATS MIPE library collection: Karpas417_ECACC cell viability assay (AID 1918961); conditions: Karpas417 myeloma viability, CellTiter-Glo ATP luminescence, 48 h; viability (% of DMSO): at 45.8 µM (top of the series); also: potency is read from the fitted curve at half-maximal effect
Procedure, shortened: as §1

[8] = Quantitative High-Throughput drug screen in 47 multiple myeloma cell lines against the NCATS MIPE library collection: KHM11_PLB cell viability assay (AID 1918962); also: nearly all actives have a fitted effect of over 35% in size; also: potency is read from the fitted curve at half-maximal effect
Procedure, shortened: as §3

[9] = Quantitative High-Throughput drug screen in 47 multiple myeloma cell lines against the NCATS MIPE library collection: JIM3_ECACC cell viability assay (AID 1918963; also: nearly all actives have a fitted effect of over 35% in size; also: potency is read from the fitted curve at half-maximal effect)
Procedure, shortened: as §3

[10] = Quantitative High-Throughput drug screen in 47 multiple myeloma cell lines against the NCATS MIPE library collection: JIM1_ECACC cell viability assay (AID 1918964; also: potency is read from the fitted curve at half-maximal effect)
Procedure, shortened: as §1

[11] = Quantitative High-Throughput drug screen in 47 multiple myeloma cell lines against the NCATS MIPE library collection: INA6_PLB cell viability assay (AID 1918965; also: nearly all actives have a fitted effect of over 55% in size; also: potency is read from the fitted curve at half-maximal effect)
Procedure, shortened: as §1

[12] = Quantitative High-Throughput drug screen in 47 multiple myeloma cell lines against the NCATS MIPE library collection: H1112_PLB cell viability assay (AID 1918967; also: nearly all actives have a fitted effect of over 30% in size; also: potency is read from the fitted curve at half-maximal effect)
Procedure, shortened: as §1

[13] = Quantitative High-Throughput drug screen in 47 multiple myeloma cell lines against the NCATS MIPE library collection: Karpas25_ECACC cell viability assay (AID 1918968; also: nearly all actives have a fitted effect of over 35% in size; also: potency is read from the fitted curve at half-maximal effect)
Procedure, shortened: as §1

[14] = Quantitative High-Throughput drug screen in 47 multiple myeloma cell lines against the NCATS MIPE library collection: KMS27_JCRB cell viability assay (AID 1918970); also: nearly all actives have a fitted effect of over 30% in size; also: potency is read from the fitted curve at half-maximal effect
Procedure, shortened: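 KMS27_JCRB myeloma cells, 500 per well, exposed 48 h at 37 C, 5% CO2 to MIPE 4.0 compounds. Viability from ATP by CellTiter-Glo luminescence, normalized to DMSO (100%) and medium-only (0%) wells.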

[15] = Quantitative High-Throughput drug screen in 47 multiple myeloma cell lines against the NCATS MIPE library collection: KMS12BM_JCRB cell viability assay (AID 1918971); also: nearly all actives have a fitted effect of over 35% in size; also: potency is read from the fitted curve at half-maximal effect
Procedure, shortened: (§4)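 Approved and investigational drugs from MIPE 4.0 were added by pin tool to 500 cells per well. After 48 hours at 37C, ATP-based CellTiter-Glo luminescence indicated remaining viability.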

[16] = Quantitative High-Throughput drug screen in 47 multiple myeloma cell lines against the NCATS MIPE library collection: KMS12PE_JCRB cell viability assay (AID 1918972); also: nearly all actives have a fitted effect of over 30% in size; also: potency is read from the fitted curve at half-maximal effect
Procedure, shortened: as §1

[17] = Quantitative High-Throughput drug screen in 47 multiple myeloma cell lines against the NCATS MIPE library collection: KMS21BM_JCRB cell viability assay (AID 1918974); conditions: ATP luminescence, 48 h; viability: at 45.8 µM (top of the series); also: potency is read from the fitted curve at half-maximal effect
Procedure, shortened: as §1

[18] = Quantitative High-Throughput drug screen in 47 multiple myeloma cell lines against the NCATS MIPE library collection: KMS26_JCRB cell viability assay (AID 1918975); also: nearly all actives have a fitted effect of over 45% in size; also: potency is read from the fitted curve at half-maximal effect
Procedure, shortened: as §4

[19] = Quantitative High-Throughput drug screen in 47 multiple myeloma cell lines against the NCATS MIPE library collection: JJN3_DSMZ cell viability assay (AID 1918966; also: nearly all actives have a fitted effect of over 50% in size)
Procedure, shortened: as §1

With `Nc1nc(F)nc2c1ncn2[C@@H]1O[C@H](CO)[C@@H](O)[C@@H]1O` the Potency [1] was 418 nM (active), the Potency [2] was 372 nM (active) and the Potency [3] was 264 nM (active). For the same compound, the Potency [4] was 332 nM (active), the Potency [5] was 296 nM (active) and the Potency [6] was 526 nM (active). The Potency [7] was 46.9 nM (active), the Potency [8] was 187 nM (active) and the Potency [9] was 662 nM (active). For the same compound, the Potency [10] was 93.5 nM (active), the Potency [11] was 166 nM (active) and the Potency [12] was 526 nM (active). The Potency [13] was 296 nM (active), the Potency [14] was 662 nM (active) and the Potency [15] was 209 nM (active). The Potency [16] was 235 nM (active), the Potency [17] was 59 nM (active) and the Potency [18] was 235 nM (active).

With `COc1ccccc1OCC(O)COC(N)=O` (stereo not given) the Potency [1] was “inactive”, the Potency [2] was “inactive” and the Potency [3] was “inactive”. For the same compound, the Potency [4] was “inactive”, the Potency [5] was “inactive” and the Potency [6] was “inactive”. For the same compound, the Potency [8] was “inactive”, the Potency [9] was “inactive” and the Potency [10] was “inactive”. The Potency [11] was “inactive”, the Potency [12] was “inactive” and the Potency [13] was “inactive”. For the same compound, the Potency [14] was “inactive”, the Potency [16] was “inactive” and the Potency [18] was “inactive”.

In the case of `COc1cc(NS(=O)(=O)c2ccc(N)cc2)nc(OC)n1`, the Potency [1] is reported as “inactive”, the Potency [2] is reported as “inactive” and the Potency [3] is reported as “inactive”. For the same compound, the Potency [4] was “inactive”, the Potency [5] was “inactive” and the Potency [6] was “inactive”. The Potency [9] was “inactive”, the Potency [11] was “inactive” and the Potency [19] was “inactive”. The Potency [12] was “inactive”, the Potency [13] was “inactive” and the Potency [14] was “inactive”. The Potency [15] was “inactive”, the Potency [16] was “inactive” and the Potency [17] was “inactive”. For the same compound, the Potency [18] was “inactive”.

With `CNCC[C@H](Oc1cccc2ccccc12)c1cccs1` the Potency [1] was 935 nM (active), the Potency [2] was 26400 nM (active) and the Potency [3] was 18700 nM (active). The Potency [4] was 23500 nM (active), the Potency [5] was 23500 nM (active) and the Potency [6] was 26400 nM (active). The Potency [8] was 5260 nM (active), the Potency [9] was 5260 nM (active) and the Potency [11] was 7430 nM (active). The Potency [12] was 2350 nM (active), the Potency [13] was 2960 nM (active) and the Potency [14] was 23500 nM (active). For the same compound, the Potency [18] was 7430 nM (active).

In the case of `CC1=C(C(=O)O)N2C(=O)[C@@H](NC(=O)C(N)c3ccccc3)[C@H]2SC1` (stereo not given in full), the Potency [1] is reported as “inactive”, the Potency [2] is reported as “inactive” and the Potency [3] is reported as “inactive”. The Potency [4] was “inactive”, the Potency [5] was “inactive” and the Potency [6] was “inactive”. For the same compound, the Potency [8] was “inactive”, the Potency [9] was 1.7 nM (active) and the Potency [12] was “inactive”. For the same compound, the Potency [13] was “inactive” and the Potency [16] was “inactive”.

For `COc1cc([C@@H]2c3cc4c(cc3[C@H](O)[C@H]3COC(=O)[C@H]23)OCO4)cc(OC)c1OC`, the Potency [1] was “inactive”, the Potency [2] was “inactive” and the Potency [3] was “inactive”. For the same compound, the Potency [4] was “inactive”, the Potency [5] was “inactive” and the Potency [6] was 1 nM (active). For the same compound, the Potency [7] was “inactive”, the Potency [8] was “inactive” and the Potency [9] was “inactive”. The Potency [10] was “inactive”, the Potency [11] was “inactive” and the Potency [13] was “inactive”. The Potency [14] was “inactive”, the Potency [16] was “inactive” and the Potency [17] was “inactive”.

For `CN1CCN(c2c(F)cc3c(=O)c(C(=O)O)cn4c3c2OCN4C)CC1`, the Potency [1] was “inactive”, the Potency [2] was “inactive” and the Potency [3] was “inactive”. The Potency [4] was “inactive”, the Potency [5] was “inactive” and the Potency [6] was “inactive”. For the same compound, the Potency [9] was “inactive”, the Potency [11] was “inactive” and the Potency [12] was “inactive”. The Potency [13] was “inactive”, the Potency [14] was “inactive” and the Potency [16] was “inactive”.
